# MCF10A rerep = A quantitative high throughput screen for small molecules that induce DNA re-replication in MCF 10a normal breast cells; MCF 10A DNA re-replication, Hoechst nuclear intensity, 48 h; Potency, µM (titrated, usually from 46.1 µM), usual class: activators; 350,000 tested, 2.9% active; AID 624296, 2012; also: nearly all actives have a fitted effect of over 50% in size
# KB-3-1 cytotox = qHTS assay for MDR1-selective chemotherapeutics: Primary screen using the parental adenocarcinoma cell KB-3-1 | Potency, µM (titrated, usually from 46.1 µM), most hits filed as cytotoxic | 400,000 tested, 1.4% active | KB-3-1 viability, CellTiter-Glo ATP luminescence, 72 h; also: nearly all actives have a fitted effect of over 60% in size
#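 Parental KB-3-1 viability, qHTS format: 72 h compound exposure, 37 °C; CellTiter-Glo; media-only wells and DMSO plates as controls; concentration-effect fits on corrected data.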
# IL-1B inflam inh = qHTS for Inhibitors of Inflammasome Signaling: IL-1-beta AlphaLISA Primary Screen | THP-1 LPS/ATP IL-1B secretion, AlphaLISA, 16 h; hits give low values | activity change, % at 57.5 µM | AID 743279, 2014 | 360,000 tested, 4.7% active; in the data active = activity change below about -50%; inconclusive = mostly about -30% to -49%
#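 Secreted IL-1B measured by AlphaLISA bead assay after 16 h compound exposure of THP-1 cells; compounds (final up to 57.5 uM) added 1 h before LPS (250 ng/mL) and ATP (1.25 mM) stimulation; lower signal means less secretion.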
# SW480 rereplic = A quantitative high throughput screen for small molecules that induce DNA re-replication in SW480 colon adenocarcinoma cells | SW480 DNA re-replication, Hoechst DNA content imaging, 48 h | 340,000 tested, 1.8% active | AID 624297, 2012 | Potency, µM (series often up to 46.1 µM), actives largely listed as activators; also: nearly all actives have a fitted effect of over 55% in size
#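 Treated cells incubate 48 hr (37 C, 5% CO2), are stained 40 min with Hoechst, and nuclear fluorescence is enumerated; a rise in nuclei with high DNA signal marks re-replication.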
# KB-V1 cytotox = qHTS assay for MDR1-selective chemotherapeutics: Primary screen using the drug-selected MDR subline cells KB-V1 | KB-V1 MDR cells viability, CellTiter-Glo, 72 h | Potency, µM (highest dose often 46.1 µM), usual class: cytotoxic | 400,000 tested, 3.4% active; also: nearly all actives have a fitted effect of over 60% in size
#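 KB-V1, DMEM (no phenol red) + 10% FBS; cpd pin-transferred, titration series; 72 h, 37 degrees C; CellTiter-Glo, luminescence. Data normalized, curve-fit.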
# Hits are given with their value; n = inactive; u = inconclusive; x = not tested or not shown; ! = repeats disagree; [ ] = another dose, or the depositor's remark. Rows were chosen to be rich in hits. Some 9.9% of all compounds tested hit in one or more screens of this group. Unless noted, calls follow the shape of the dose curve; as a rule, active = well fitted curve in the direction sought with a large enough effect; inconclusive = small, poorly fitted or top-dose-only effect, or another doubt; inactive = no such curve, though single readings can be large; an effect the other way counts as inactive or inconclusive.
SMILES,MCF10A rerep,KB-3-1 cytotox,IL-1B inflam inh,SW480 rereplic,KB-V1 cytotox
Cc1nc2ccc(S(=O)(=O)NCC(=O)NC(C)c3ccccc3)cc2s1 (centres undefined),0.65µM,n,n,n,n
c1ccc(CN2CCN(c3nc(-c4ccccc4)nc(-n4ccnc4)n3)CC2)cc1,u,u,u,21µM,u
COC(=O)c1ccc(C)c(NS(=O)(=O)c2ccc3c(c2)OCCO3)c1,n,2.31µM,n,n,1.16µM
CCOC(=O)c1c(C)c(C(=O)Nc2ccc(N(C)C)cc2)c(C)n1CC,6.5µM,7.3µM,n,10µM,4.1µM
CC(C)(C)c1ccc(C(=O)N2CCC(=O)N(C(COCc3ccccc3)Cc3ccccc3)CC2)cc1 (centres undefined),21µM,u,n,u,u
COc1cccc(-c2coc3c(C)c4oc(=O)c(CCC(=O)O)c(C)c4cc23)c1,n,n,-59.5,n,n
C=CCc1cccc(/C=N/NC(=O)CNc2cccc3ccccc23)c1O,u,u,n,u,n
O=C1C(N2CCOCC2)=C(n2nnc3ccccc32)C(=O)c2ccccc21,u,n,-78,u,4.1µM
COc1cc(OC)c(C=CC(=O)c2ccccc2O)c(OC)c1,n,u,-59.0,u,n
Cc1ccccc1NC(=O)COC(=O)/C=C/c1cccc(C(F)(F)F)c1,n,n,n,n,n
CC(=O)Nc1ccc(/C=C/c2ccc3c([N+](=O)[O-])cccc3n2)cc1,n,n,n,n,n
O=C(CNC(=O)C1CCCCC1)NCc1ccco1,n,n,n,n,n
COn1c(SCc2cccc(Cl)c2)nc2ccccc2c1=O,n,u,n,n,16µM
c1ccc(N(c2ccccc2)c2nc(N3CCCC3)nc(-n3ccnc3)n2)cc1,3.7µM,n,n,u,n
O=C(c1cc(C2CC2)nn1-c1ccccc1)N1CCN(c2ccccn2)CC1,n,n,-63,n,u
Cc1ccc(Oc2coc3cc(OC(=O)c4cccs4)ccc3c2=O)cc1,n,n,n,n,n
COc1ccc(NC(=O)NNC(=O)c2ccc3ccccc3c2O)c(OC)c1,n,n,n,n,u
O=C(CSc1nc(N2CCCCC2)nc(N2CCCCC2)n1)N1CCN(c2ccccc2)CC1,n,u,n,n,16µM
Cc1ccc(O)c(NC(=S)NC(=O)c2ccccc2Cl)c1,u,n,-58.1,n,n
CN1C(=O)c2ccccc2Sc2ccc(NC(=O)COc3ccc(Cl)cc3)cc21,x,u,x,x,8.2µM
COc1ccc(NC(=O)C2=Cc3ccccc3OC2)cc1,n,n,-51,n,u
COc1ccc(OC)c(C(=O)N2CCC(n3nccc3NC(=O)CC(C)C)CC2)c1,n,n,n,n,n
O=c1c(O)c(-c2ccccc2)oc2ccccc12,u,n,n,n,n
Cc1cc(C)nc(/N=C(\N)Nc2cccc([N+](=O)[O-])c2)n1,n,n,-96.6,n,n
O=C(Nc1nc2c(s1)CCCC2)c1ccc(Br)s1,n,16.4µM,-93.0,u,5.17µM
SMILES,MCF10A rerep,KB-3-1 cytotox,IL-1B inflam inh,SW480 rereplic,KB-V1 cytotox
Nc1ccccc1N=Cc1ccc(-c2cccc(Cl)c2)o1,u,u,-82,u,u
Cc1cc(C)nc(N/N=C/c2cc(C)n(CC(F)(F)F)c2C)n1,n,n,n,n,n
OC[C@@H]1CN(Cc2cccs2)C[C@H](n2cnc3c(NCc4ccco4)ncnc32)O1,x,n,n,x,n
Cc1cc(Sc2nnc(N)s2)c2ccccc2n1,u,n,-113,n,n
O=C(N/N=C/c1ccc(Cl)cc1)c1cc(-c2cccnc2)nc2ccccc12,u,9.2µM,n,4.11µM,9.2µM
CCn1c(C)c(C2=CCN(S(=O)(=O)c3ccc(C)cc3)CC2)c2ccccc21,u,u,n,n,16.4µM
Cc1cccc(-c2nc(CSCC(=O)NCCCN3CCOCC3)c(C)o2)c1,n,n,n,n,u
CCn1c(SCC(=O)Nc2ccccc2OC)nc2ccccc2c1=O,u,n,-71.7,n,u
O=c1[nH]nc(-c2n[nH]c(=O)o2)o1,n,n,n,n,n
Cc1cc[n+](-c2ccccc2)c2ccccc12,n,u,n,n,n
COc1ccccc1Cc1c(-c2ccc(OC)c(OC)c2)nc2ccc(Cl)cn12,x,u,n,x,u
C=CCn1c(=NC(=O)CC)n(C)c2ccccc21,n,n,n,n,n
CC(C)N1C(=O)/C(=C\c2nc3ccccc3c(=O)n2-c2ccccc2)c2ccccc21,u,u,-106,2.9µM,u
COc1ccc2nc(NC(=O)CSc3nc(C)cc(=O)[nH]3)sc2c1,n,n,n,n,n
Cn1ncc2c(Nc3ccc(Br)cc3)nc(Nc3ccc(Br)cc3)nc21,u,n,-101,n,n
Cc1ccccc1CNC(=O)c1csc([C@@H]2O[C@H](CO)[C@@H](O)[C@H]2O)n1,x,n,n,x,n
CC1(C)CC(=O)C2=C(C1)OC(N)=C(C#N)C2C#Cc1ccccc1 (centres undefined),8.9µM,n,-96,u,n
Cc1cccc(OCC(=O)Nc2nonc2-c2ccc(Br)cc2)c1C,x,n,x,x,n
Cc1cc(N2CCOCC2)nc(NCc2ccccc2)n1,7.3µM,n,n,n,u
COc1ccccc1OCCCCCc1c(C)n[nH]c1C,n,u,n,n,4.6µM
O=C(CC(=O)Nc1ccc(F)cc1)Nc1ccc(F)cc1,n,n,n,n,n
COc1cc(O)c(C(CC(=O)N2CCC(Cc3ccccc3)CC2)c2ccc(OC)c(OC)c2)c(OC)c1 (centres undefined),x,n,x,x,u
COC(=O)c1sccc1NC(=O)Cc1ccc(OC)cc1,n,n,n,x,u
CCOC(=O)COc1cc(-n2c(=S)[nH]c3cc(OC)c(OC)cc3c2=O)c(Cl)cc1Cl,23.1µM,n,n,n,n
COc1ccc(CS(=O)(=O)CC2(O)CCN(C(=O)c3cccc(C(F)(F)F)c3)CC2)cc1,n,n,n,n,n

# Screening data deposited in PubChem BioAssay by National Center for Advancing Translational Sciences (NCATS).
